# In the supplement of paper PMC12645437, “Orthogonal IMiD-Degron Pairs Induce Selective Protein Degradation in Cells” (ACS Chemical Biology, 2025):
# The full ranking holds about 8,300 sequences; the median of “log2 fold change of degron read counts, EGFP-low vs EGFP+ sorted cells (limma voom), compound-induced degradation” is about -1.1, and the highest 2% start at about 3.2. The sample as a whole holds a higher share of the highest values than the screen did.
# T1: CRBN, Q96SW2
# T1 chain: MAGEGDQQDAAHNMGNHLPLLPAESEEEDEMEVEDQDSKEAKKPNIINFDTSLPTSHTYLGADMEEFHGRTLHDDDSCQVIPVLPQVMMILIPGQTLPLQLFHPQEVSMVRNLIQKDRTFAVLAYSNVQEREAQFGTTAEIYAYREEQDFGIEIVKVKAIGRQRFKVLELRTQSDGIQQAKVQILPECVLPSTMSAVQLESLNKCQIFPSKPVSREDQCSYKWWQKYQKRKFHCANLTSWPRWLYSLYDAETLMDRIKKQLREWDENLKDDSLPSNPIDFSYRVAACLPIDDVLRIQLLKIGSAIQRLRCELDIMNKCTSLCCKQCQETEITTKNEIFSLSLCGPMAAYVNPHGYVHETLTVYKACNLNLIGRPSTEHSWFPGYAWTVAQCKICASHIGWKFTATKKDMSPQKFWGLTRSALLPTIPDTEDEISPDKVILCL
# Biological target: T1, CRBN, Q96SW2
# Test: log2 fold change of degron read counts, EGFP-low vs EGFP+ sorted cells (limma voom), compound-induced degradation; higher = more compound-induced degradation of the degron-EGFP fusion; degrons are variants of IKZF1/3 zinc finger 2; compound dose not given here
# Details: Jurkat, 18 h
# [1] = compound: compound 19 (5-tert-butyl-thalidomide)
# [2] = compound: compound 22 (5-morpholino-thalidomide)
# [3] = compound: compound 33 (diphenyl IMiD analogue)
# 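Also: pooled lentiviral library of zinc finger degron-EGFP fusions in mCherry-positive Jurkat cells, FACS-sorted after compound exposure, with degron abundance counted by next-generation sequencing.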
Sequence,log2 fold change of degron read counts [1],log2 fold change of degron read counts [2],log2 fold change of degron read counts [3],log2 fold change of degron read counts (compound: thalidomide)
"LQCNQCGFCCTQKGNLLRHIKL [46L_47Q_49N_50Q_52G_53F_54C_55C_67L_, Q9UKT9]",-2.28,-2.29,-2.54,-1.12
"FKCNQCGHRFTQKGNLLRHIKL [46F_47K_49N_50Q_52G_53H_54R_55F_67L_, Q9UKT9]",-2.45,-2.52,-2.56,-2.52
"FVCPVCGAKFTQKGNLLRHIKL [46F_47V_49P_50V_52G_53A_54K_55F_67L_, Q9UKT9]",-0.585,1.91,-0.53,2.09
"FFCPVCGAKFTQKGNLLRHIKL [46F_47F_49P_50V_52G_53A_54K_55F_67L_, Q9UKT9]",2.79,2.64,0.946,0.56
"FHCPVCGAKFTQKGNLLRHIKL [46F_47H_49P_50V_52G_53A_54K_55F_67L_, Q9UKT9]",2.35,1.96,0.171,0.556
"FMCPVCGAKFTQKGNLLRHIKL [46F_47M_49P_50V_52G_53A_54K_55F_67L_, Q9UKT9]",-0.124,-0.0797,0.661,0.797
"FDCPVCGAKFTQKGNLLRHIKL [46F_47D_49P_50V_52G_53A_54K_55F_67L_, Q9UKT9]",1.65,0.129,-0.726,1.92
"FGCPVCGAKFTQKGNLLRHIKL [46F_47G_49P_50V_52G_53A_54K_55F_67L_, Q9UKT9]",3.82,1.67,-0.46,1.12
"FACPVCGAKFTQKGNLLRHIKL [46F_47A_49P_50V_52G_53A_54K_55F_67L_, Q9UKT9]",3.4,1.28,-1.29,0.727
"FWCPVCGAKFTQKGNLLRHIKL [46F_47W_49P_50V_52G_53A_54K_55F_67L_, Q9UKT9]",2.74,3.29,0.923,0.809
"FNCPVCGAKFTQKGNLLRHIKL [46F_47N_49P_50V_52G_53A_54K_55F_67L_, Q9UKT9]",1.67,0.844,-1.26,0.347
"FKCPVCGAKFTQKGNLLRHIKL [46F_47K_49P_50V_52G_53A_54K_55F_67L_, Q9UKT9]",-1.68,-2.82,-3.08,-1.18
"FECPVCGAKFTQKGNLLRHIKL [46F_47E_49P_50V_52G_53A_54K_55F_67L_, Q9UKT9]",-0.0658,-1.21,-0.306,2.62
"FQCPVCGAKFTQKGNLLRHIKL [46F_47Q_49P_50V_52G_53A_54K_55F_67L_, Q9UKT9]",0.186,2.88,0.361,3.96
"FGCPICGRKFTQKGNLLRHIKL [46F_47G_49P_50I_52G_53R_54K_55F_67L_, Q9UKT9]",3.06,0.59,-1.32,-0.606
"FRCNQCGRVFTQKGNLLRHIKL [46F_47R_49N_50Q_52G_53R_54V_55F_67L_, Q9UKT9]",-2.28,-2.49,-2.54,-1.61
"FQCPICGRLFTQKGNLLRHIKL [46F_47Q_49P_50I_52G_53R_54L_55F_67L_, Q9UKT9]",-1.51,-0.0572,0.785,2.29

Sequence,log2 fold change of degron read counts [1],log2 fold change of degron read counts [2],log2 fold change of degron read counts [3],log2 fold change of degron read counts (compound: thalidomide)
"FVCEICGAFFTQKGNLLRHIKL [46F_47V_49E_50I_52G_53A_54F_55F_67L_, Q9UKT9]",-0.344,-0.0422,1.09,1.08
"FICDVCGALFTQKGNLLRHIKL [46F_47I_49D_50V_52G_53A_54L_55F_67L_, Q9UKT9]",-1.82,-0.923,0.0161,-0.806
"FCCPQCGATFTQKGNLLRHIKL [46F_47C_49P_50Q_52G_53A_54T_55F_67L_, Q9UKT9]",-1.19,-0.971,1.49,-0.551
"FLCPICGREFTQKGNLLRHIKL [46F_47L_49P_50I_52G_53R_54E_55F_67L_, Q9UKT9]",-2.12,-2.2,-0.686,0.04
"FNCNICGAIFTQKGNLLRHIKL [46F_47N_49N_50I_52G_53A_54I_55F_67L_, Q9UKT9]",-1.14,-1.24,-0.567,-1.09
"FQCDQCGAWFTQKGNLLRHIKL [46F_47Q_49D_50Q_52G_53A_54W_55F_67L_, Q9UKT9]",-2.29,-2.57,-1.93,-1.39
"FFCNVCGAAFTQKGNLLRHIKL [46F_47F_49N_50V_52G_53A_54A_55F_67L_, Q9UKT9]",1.2,1.43,0.704,-0.812
"FVCPICGAYFTQKGNLLRHIKL [46F_47V_49P_50I_52G_53A_54Y_55F_67L_, Q9UKT9]",0.319,1.86,1.7,2.59
"FNCPICGAYFTQKGNLLRHIKL [46F_47N_49P_50I_52G_53A_54Y_55F_67L_, Q9UKT9]",2.2,1.13,0.721,0.825
"FWCPICGAYFTQKGNLLRHIKL [46F_47W_49P_50I_52G_53A_54Y_55F_67L_, Q9UKT9]",2.72,2.69,2.4,0.973
"FTCPICGAYFTQKGNLLRHIKL [46F_47T_49P_50I_52G_53A_54Y_55F_67L_, Q9UKT9]",1,2.25,2.83,3.31
"FICPICGAYFTQKGNLLRHIKL [46F_47I_49P_50I_52G_53A_54Y_55F_67L_, Q9UKT9]",-0.481,2.03,1.75,1.86
"FQCPICGAYFTQKGNLLRHIKL [46F_47Q_49P_50I_52G_53A_54Y_55F_67L_, Q9UKT9]",-1.06,0.884,1.61,3.36
"FYCPICGAYFTQKGNLLRHIKL [46F_47Y_49P_50I_52G_53A_54Y_55F_67L_, Q9UKT9]",3.26,3.12,2.39,1.01
"FSCPICGAYFTQKGNLLRHIKL [46F_47S_49P_50I_52G_53A_54Y_55F_67L_, Q9UKT9]",2.23,1.26,2.17,1.38
"FCCPICGAYFTQKGNLLRHIKL [46F_47C_49P_50I_52G_53A_54Y_55F_67L_, Q9UKT9]",1.38,1.19,1.52,1.42
